Screens (PubChem BioAssay)
A selection: hits, their analogues and other compounds. The true share with any hit is near 5.3%.
JMJD2A Tudor inh = qHTS Assay for Inhibitors of JMJD2A-Tudor Domain. AlphaScreen JMJD2A-Tudor / H3K4me3 peptide binding. Potency, µM (titrated, usually from 114 µM), usual class: inhibitors. actives 4.4% (n = 390,000); further: nearly all actives have a fitted effect of over 50% in size
Six1-Eya2 blk = qHTS Assay for Inhibitors of the Six1/Eya2 Interaction | activity change, % (test concentration not listed) | Homeobox protein SIX1 (Homo sapiens) + Protein phosphatase EYA2 (Homo sapiens), … | actives 0.56% (n = 360,000) | AlphaScreen GST-Six1/His-Eya2 binding, biochemical; stronger effect = lower value; in the data active means activity change below about -65%; inconclusive means mostly about -30% to -63%
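Compounds are tested against tagged Six1 and Eya2 proteins bridged by glutathione donor and nickel acceptor beads; after a one-hour incubation at 37 °C without light, AlphaScreen emission is recorded.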
BAZ2B inh = qHTS Assay for Inhibitors of BAZ2B; AlphaScreen BAZ2B-H3K14Ac peptide displacement; Potency, µM (top dose mostly 114 µM), most hits filed as inhibitors; actives 4.4% (n = 360,000); AID 504333, 2011; further: nearly all actives have a fitted effect of over 60% in size
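AlphaScreen displacement of biotin-H3(5-23)K14Ac peptide (50 nM final) from BAZ2B (50 nM final) in PBS pH 7.4, 0.01% Tween-20; complex preformed 30 min RT, then compounds (top 110 uM) 30 min RT, beads 20 min dark.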
CtBP-E1A blk = qHTS Assay for Inhibitors of the CtBP/E1A Interaction; AlphaScreen GST-E1A/His-CtBP binding, 1536-well; stronger effect = lower value; activity change, % (no concentration beside the values); actives 0.49% (n = 340,000); AID 651724, 2012; in the data active means activity change below about -65%; inconclusive means mostly about -30% to -63%
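AlphaScreen with 125 nM GST-E1A and 125 nM His-CtBP (5X stocks) in Tris pH 8.0, 300 mM NaCl, BSA, Tween 20, TCEP. Compounds preincubated 2 h at 37 deg C, then glutathione donor/nickel acceptor beads added for 1 h at 37 deg C in dark.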
HP1b chromo inh = HTS for Inhibitors of HP1-beta Chromodomain Interactions with Methylated Histone Tails | actives 0.56% (n = 390,000) | Potency, µM (series often up to 114 µM), usual class: inhibitors | AlphaScreen HP1-beta / biotin-H3K9me3 peptide binding | Chromobox protein homolog 1 (Homo sapiens), P83916; further: nearly all actives have a fitted effect of over 70% in size
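Compound inhibition of the preformed complex between 50 nM HP1-beta and 50 nM biotinylated H3K9me3 peptide was read by AlphaScreen. Buffer was PBS pH 7.4 with 0.01% Tween-20. Incubations ran 30 min at room temperature, with 10 ug/mL donor/acceptor beads.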
TDP1 inh = qHTS Assay for Inhibitors of Tyrosyl-DNA Phosphodiesterase (TDP1); Tyrosyl-DNA phosphodiesterase 1 (Homo sapiens), Q9NUW8; AID 485290, 2010; Potency, µM (series often up to 130 µM), most hits filed as inhibitors; recombinant TDP1, AlphaScreen DNA substrate cleavage; actives 0.28% (n = 350,000); further: nearly all actives have a fitted effect of over 40% in size
Target sequence (Q9NUW8 whole entry, looked up): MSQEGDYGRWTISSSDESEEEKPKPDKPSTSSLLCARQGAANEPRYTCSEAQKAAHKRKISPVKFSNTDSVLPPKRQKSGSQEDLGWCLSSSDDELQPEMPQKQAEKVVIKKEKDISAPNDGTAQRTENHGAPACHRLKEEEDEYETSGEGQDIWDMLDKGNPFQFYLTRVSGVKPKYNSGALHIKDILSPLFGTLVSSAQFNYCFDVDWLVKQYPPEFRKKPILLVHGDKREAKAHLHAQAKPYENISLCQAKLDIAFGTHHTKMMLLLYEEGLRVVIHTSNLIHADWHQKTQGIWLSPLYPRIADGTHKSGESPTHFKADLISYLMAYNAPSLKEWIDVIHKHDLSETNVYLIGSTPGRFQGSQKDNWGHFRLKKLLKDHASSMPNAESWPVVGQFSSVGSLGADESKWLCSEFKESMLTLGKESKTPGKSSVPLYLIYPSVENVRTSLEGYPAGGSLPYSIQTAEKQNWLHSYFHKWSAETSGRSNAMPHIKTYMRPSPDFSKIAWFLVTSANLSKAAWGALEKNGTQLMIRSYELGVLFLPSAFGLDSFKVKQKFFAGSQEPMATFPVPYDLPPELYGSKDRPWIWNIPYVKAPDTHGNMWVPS
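Compounds were preincubated with Tdp1 (1 nM final) for 15 min at room temperature before substrate (15 nM final) started a 5 min reaction; beads (10 ug/ml final) were then added for 10 min before AlphaScreen detection.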
G9a inh = qHTS Assay for Inhibitors of Histone Lysine Methyltransferase G9a: Hit Confirmation; G9a H3K9 monomethylation, AlphaScreen, 2 h; AID 588344, 2011; actives 89% (n = 370); shares compounds with JMJD2A Tudor inh; Potency, µM, most hits filed as inhibitors; further: nearly all actives have a fitted effect of over 65% in size
Hits are given with their value; n = inactive; u = inconclusive; x = no result shown; [ ] = remark or other dose. Unless noted, the call rests on the fitted dose curve; in most records, active means well fitted curve in the direction sought with a large enough effect; inconclusive means small, poorly fitted or top-dose-only effect, or another doubt; inactive means no such curve, though single readings can be large; an effect the other way counts as inactive or inconclusive.

SMILES | JMJD2A Tudor inh | Six1-Eya2 blk | BAZ2B inh | CtBP-E1A blk | HP1b chromo inh | TDP1 inh | G9a inh
Cc1cccc(N(C)C(=O)CN(C)S(=O)(=O)c2ccc3[nH]c4c(c3c2)CCCC4)c1 | u | x | u | x | u | n | x
CCc1ccccc1NC(=O)CN(C)Cc1c(O)ccc2ccccc12 | 56µM | n | u | n | u | n | 0.4
COc1cccc(N2CCN(CC(=O)Nc3ccccc3C(=O)NCCc3ccccc3)CC2)c1 | n | n | u | n | n | n | x
O=C(CN1CCN(c2ccc(F)cc2)CC1)N1CCC(Cc2ccccc2)CC1 | 11µM | n | 35µM | n | u | n | 16
COc1ccc(OC(=O)c2cn(-c3cccc(OC)c3)c(=O)c3ccccc23)cc1 | n | x | n | x | n | n | x
O=C(NCc1ccccc1Cl)c1ccc(NC(=O)c2nsc3ccccc23)cc1 | n | x | n | x | n | n | x
COc1ccc(C(=O)Nc2ccc(N3CCCC3)cc2)cc1OC | u | n | u | n | n | n | 2.5
COc1ccc(NC(=S)N/N=C/c2cccn2Cc2ccccc2F)cc1 | n | n | n | n | n | n | x
COc1ccc(C(=O)Nc2ccc(N3CCCC3)cc2)cc1 | n[11.4 µM] | n | n | n | u | n | 1.3
Cn1c(SCC(=O)Nc2ccc3c(c2)oc2ccccc23)nnc1-c1ccccc1 | u | n | n | n | n | n | 7.1
O=C(CN1CCN(c2ccc(O)cc2)CC1)Nc1ccccc1C(=O)NCCc1ccccc1 | u | n | n | n | u | n | 1.3
COc1ccc(-c2nnc(SCC(=O)NC(=O)Cc3ccccc3)n2C)cc1 | n | n | n | n | n | n | u
